From PubChem BioAssay
FXN GAA850 act: frataxin GAA850 promoter activation. HEK293 lucGAA850 FXN promoter luciferase reporter, 24 h; percent of 10 µM SAHA response. hit rate 0.56% among 360,000. activation, % at 6 µM;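 active means activation above the average of all compounds screened plus 3 SD, cutoff fixed separately per campaign, cut at about 7.5% in these data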;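 further: 0% = DMSO wells and 100% = 10 µM SAHA wells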
HSF1 inh: HSF1 inhibition; NIH3T3-HGL HSE-luciferase, MG132-induced, luminescence 8 h; hits give low values; activity change, negative = inhibition, % at 7.5 µM (by protocol); hit rate 0.77% among 300,000; AID 2098;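 active means more than half of replicate wells show activity change below -50%, luminescence cut by over half; inconclusive means some wells, but at most half, below -50%; inactive means no replicate well below -50%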;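 further: luciferase reports HSF-1 transcriptional activity via heat shock element; 0% = median of DMSO wells and -100% = zero luminescence signal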
AHR activator: activators of human aryl hydrocarbon receptor; P35869; AHR-responsive luciferase reporter cells, luminescence; activation, % at 5 µM; hit rate 2.5% among 320,000; AID 2796; in the data active means activation above about 47%;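 further: 0% = vehicle wells and 100% = reference agonist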
Target sequence (P35869 whole entry, looked up): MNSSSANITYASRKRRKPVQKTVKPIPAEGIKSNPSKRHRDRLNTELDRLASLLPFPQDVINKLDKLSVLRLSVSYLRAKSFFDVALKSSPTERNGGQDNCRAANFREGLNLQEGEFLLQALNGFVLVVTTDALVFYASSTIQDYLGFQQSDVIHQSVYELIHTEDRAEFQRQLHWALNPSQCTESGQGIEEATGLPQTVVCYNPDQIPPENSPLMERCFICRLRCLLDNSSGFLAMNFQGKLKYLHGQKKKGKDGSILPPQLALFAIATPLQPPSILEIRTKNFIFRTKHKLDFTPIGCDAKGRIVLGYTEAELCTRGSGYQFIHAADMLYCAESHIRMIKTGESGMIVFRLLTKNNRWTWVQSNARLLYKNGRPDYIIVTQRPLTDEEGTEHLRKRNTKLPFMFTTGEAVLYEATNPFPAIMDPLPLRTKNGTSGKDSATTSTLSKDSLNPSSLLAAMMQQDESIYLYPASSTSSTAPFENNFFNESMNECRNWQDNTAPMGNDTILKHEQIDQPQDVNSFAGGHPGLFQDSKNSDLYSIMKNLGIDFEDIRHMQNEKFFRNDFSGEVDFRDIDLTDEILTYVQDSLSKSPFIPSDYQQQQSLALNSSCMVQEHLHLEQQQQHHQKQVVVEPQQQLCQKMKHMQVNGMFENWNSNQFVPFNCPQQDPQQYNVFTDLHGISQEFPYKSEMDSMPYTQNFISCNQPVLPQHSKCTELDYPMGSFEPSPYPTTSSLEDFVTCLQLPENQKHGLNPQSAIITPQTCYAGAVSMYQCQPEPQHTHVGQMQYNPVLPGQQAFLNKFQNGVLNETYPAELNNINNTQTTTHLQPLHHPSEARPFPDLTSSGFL
NR0B1 inh: inhibitors of human orphan nuclear receptor DAX1 (NR0B1). hit rate 0.99% among 340,000. HEK293 Gal4-DAX1 luciferase reporter, luminescence. inhibition, % at 6.75 µM. AID 504766. P51843;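 active means inhibition above the mean over all tested compounds plus 3 SD, cut at about 4.2% in these data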;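 further: 0% = DAX1-transfected cells with DMSO and 100% = empty-vector control cells with DMSO; inhibition shows as a rise in luminescence from relieved DAX1 repression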
HSF-1 act: increases HSF-1 driven luciferase reporter signal. NIH3T3-HGL HSF-1 luciferase reporter, MG132, 8 h; 100% = twice DMSO control signal. activation, % at 9 µM. hit rate 1.7% among 300,000;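 active means mean replicate activation of at least 50% with a set share of replicates each reaching 50%; inconclusive means only one of those two conditions met; inactive means mean below 50% and too few replicates reaching it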;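 further: 0% = median of the neutral control wells and 100% = twice that signal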
* hit, by the source's call; u = inconclusive; x = no result given. An excerpt weighted towards active compounds, which were near 5.4% of everything screened.

SMILES	FXN GAA850 act	HSF1 inh	AHR activator	NR0B1 inh	HSF-1 act
CC(=O)Nc1nc2cc([N+](=O)[O-])ccc2s1	-1	x	-1	-1	x
Cc1ccc(OCC(=O)N2CCc3ccccc3C2)c(Br)c1	3	59	0	1	76*
O=C(Nc1ccccc1)c1ccn[nH]1	4	19	-2	4.3*	33
O=C(NCc1cccnc1)C(=O)NCC1OCCCN1S(=O)(=O)c1ccccc1 (centres undefined)	0	-5	5	0	-4
O=c1c2[nH]c3ccc(Cl)cc3c2ncn1CCN1CCCCC1	1	13	11	0	11
COc1cc(OC)cc(C(=O)N2CCC(C(=O)NCCc3ccccc3)CC2)c1	3	-2	2	-2	14
COc1ccc(NC(=O)c2c(N)no[n+]2[O-])cc1	0	12	18	0	22
Nn1c(-c2ccccn2)nnc1-c1ccccn1	4	7	5	2	-6
CN(C)S(=O)(=O)Oc1ccsc1C(=O)Nc1cccc(Cl)c1	0	-1	22	-1	12
CSc1nc(N)nc(C2CC2)n1	3	1	-1	4.8*	1
CCCc1cc(=O)[nH]c(SCC(=O)Nc2nc(-c3ccccc3)cs2)n1	-2	12	8	0	26
COc1ccccc1NC(=S)N1CCCCCC1	-1	16	-4	0	18
CCCCc1ccc(NS(=O)(=O)c2c(C)n(C)c(=O)n(C)c2=O)cc1	2	27	-1	0	64*
Cc1cc(C)cc(NC(=O)COC(=O)c2n[nH]c3ccccc23)c1	0	11	16	1	16
CCN(CC(=O)Nc1ccc(NC(C)=O)cc1)C(=O)/C=C/c1ccc(S(=O)(=O)N2CCCCCC2)cc1	1	-2	11	-1	-8
COc1ccc(NC(=O)c2cc(CN3C(=O)c4ccccc4C3=O)ccc2OC)cn1	-3	-67*	-18	-1	-74
CCn1c2ccccc2c2cc(NC(=O)CSc3nnc(-c4ccccc4)o3)ccc21	-2	-1	44	0	18
CCOC(=O)c1c(C)oc2ccc(NS(=O)(=O)c3cccs3)cc12	-2	10	1	-1	-9
COc1ccc(-c2cc(-c3ccccc3)nc(NN)n2)cc1OC	2	0	65*	1	10
Cc1cccc(C)c1NC(=O)/C(C#N)=C/c1ccc(-c2ccc(C(=O)O)cc2)o1	4	-11	2	4.3*	-9
O=C(Nc1ccc(Br)cn1)c1cccc2ccccc12	-3	6	70*	2	-2
CCN=c1scc(-c2ccc(F)cc2)n1/N=C/c1ccccn1	8.8*	10	-3	2	34
CN(C)N(C(=O)c1cc(-c2cccs2)nn1-c1ccccc1)C1CCS(=O)(=O)C1 (centres undefined)	1	x	1	1	x
CN(C)/C=C/C(=O)c1ccc2noc(-c3ccc(F)cc3)c2c1	-1	2	1	4.8*	-10
Cc1cc(N2CCC(C)CC2)nc(-c2ccccc2O)n1	-2	-4	8	1	0
SMILES	FXN GAA850 act	HSF1 inh	AHR activator	NR0B1 inh	HSF-1 act
CCCNC(=O)c1ccc2c(=O)c(O)c(-c3ccc(F)cc3)[nH]c2c1	-3	3	70*	3	2
COc1cc(NS(=O)(=O)c2ccc(Nc3nc(-c4cccc([N+](=O)[O-])c4)cs3)cc2)nc(OC)n1	-1	-9	-1	0	6
CCOc1nsc(OCC)n1	0	-3	6	2	-5
Cc1ccc(O)c(-c2cc(-c3cccc(Br)c3)n[nH]2)c1	1	44	70*	2	67*
CCOC(=O)c1c(CN2CCN(C)CC2)n(-c2ccccc2)c2cc(Br)c(O)cc12	-2	3	0	2	-8
COc1ccc(Nc2cc(C)nc3ccc(OC)cc23)cc1	1	2	40	0	9
O=C(COC(=O)c1ccc([N+](=O)[O-])o1)Nc1ccc(N2CCOCC2)cc1	0	x	0	0	x
CC1(c2ccc(Cl)cc2)NC(=O)N(CC(=O)Nc2cccnc2Cl)C1=O (centres undefined)	-2	4	0	0	13
O=C(NNC(=O)c1n[nH]c2ccccc12)c1ccccc1	2	x	x	0	x
COc1ccc(C(=O)Nn2c(SCC(=O)N3CCC(C)CC3)nc3ccccc3c2=O)cc1	-11	-66*	3	-3	-73
CC(=O)Nc1ccc(N/C=C(\C=O)c2nc3ccccc3o2)cc1	2	2	14	0	11
Cn1cc(/C=C2\SC(=O)NC2=S)c2ccccc21	-2	-9	47*	-1	-8
CCNC(=O)C1(C)CCN(C(=O)c2ccccc2F)C1 (centres undefined)	-2	x	x	x	x
O=C(OCN1C(=O)c2ccccc2C1=O)c1ccccc1	-1	37	-2	0	75*
COc1cccc(CN(C)Cc2c(O)ccc3ccccc23)c1	3	80	24	1	97*
O=C(O)CN1C(=O)/C(=C\c2ccccc2OCc2ccc(Cl)cc2)SC1=S	1	3	59*	0	8
CCC(C)[C@@H](N)C(=O)N/N=C/c1cccc2nccnc12 (some centres undefined)	x	-3	70*	x	-4
O=C(/C=C/Nc1ccc(F)cc1)c1ccco1	3	4	1	3	14
CCc1nnc(NC(=O)c2nc(S(=O)(=O)Cc3ccc(C)cc3)ncc2Cl)s1	-12	-60*	-2	0	-63
O=C(O)c1cnn(-c2nc(-c3cccc([N+](=O)[O-])c3)cs2)c1C(F)(F)F	-2	18	13	-1	63*
O=c1[nH]c(COc2ccc(Cl)cc2Cl)nc2ccccc12	4	57	18	1	85*
CCCCOC(=O)c1ccc(NC(=S)N2CCN(c3ncc4c(=O)c(C(=O)O)cn(CC)c4n3)CC2)cc1	-2	7	-1	4.3*	38
O=C(CSc1nccc(=O)[nH]1)Nc1cccc2ccccc12	0	2	-1	0	4
CCOc1cc(NC(=S)NCCCN2CCOCC2)c(OCC)cc1NC(=O)c1ccc(C)cc1	1	-3	0	-1	19
COC(=O)c1cc(S(=O)(=O)n2nc(C)c(Br)c2C)c(Cl)cc1Cl	-3	22	1	1	26
O=C(CCCc1ccccc1)c1ccccc1	5	20	-5	4.9*	37
